# Assay outcomes from PubChem BioAssay.
# Hits are enriched below; roughly 7.5% of the tested compounds scored in any of these assays.
# ELG1 genotoxic: induces genotoxicity in HEK293T cells with luciferase-tagged ELG1; Potency, µM (top dose mostly 46 µM), for inactives: at the top dose activity change, positive = activation, actives largely listed as activators; HEK293T ELG1-luciferase reporter, luminescence, 16 h; actives 1.3% (n = 330,000); note: % of control where 0% means no effect; nearly all actives have a fitted effect of over 60% in size
#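 Quantitative HTS format in 1536-well plates. HEK293T ELG1-luciferase reporter cells receive test compound and are incubated 16 hr at 37 °C, 5% CO2; ONE-Glo added, 30 min room temperature, then luminescence read.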
# SMN2 splice up: increases expression of the SMN2 splice variant. Potency, µM (top dose mostly 46.1 µM), for the others: top-dose activity change, positive = activation, usual class: activators. HEK293 SMN2-luciferase splicing reporter, luminescence, 30-36 h. actives 2.8% (n = 210,000). AID 1458; note: % of control where 0% means no effect; nearly all actives have a fitted effect of over 55% in size
#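 HEK293 cells carry an SMN2 minigene-luciferase reporter in which exon 7 inclusion puts luciferase in frame. Cells were seeded at 2000 cells/well, attached for 10-12 hours, then exposed to compounds for 30-36 hours at 37C before ONE-Glo luminescence.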
# NPC1 prom act: NPC1 promoter activation; Huh7 NPC1 promoter luciferase reporter, 24 h; Potency, µM (titrated, usually from 9.22 µM), inactives show top-dose activation, most hits filed as activators; actives 2.4% (n = 320,000); note: % of control where 0% means no effect; nearly all actives have a fitted effect of over 60% in size
#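 Readout is luciferase luminescence, reflecting NPC1 promoter activation in stably transfected Huh7 cells after 24 h compound exposure at 37 °C in reduced-serum medium with 10% FBS.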
# FLuc counter: firefly luciferase modulation, counter-screen for miR-21 project | actives 6.9% (n = 360,000) | Potency, µM (top dose mostly 57.5 µM), without a hit: at the top dose activity change, negative = inhibition, actives largely listed as inhibitors | AID 588342 | purified FLuc, Km substrates, luminescence inhibition;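 note: plate controls were vehicle for no effect and reference inhibitor for full effect; nearly all actives have a fitted effect of over 55% in size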
# Target sequence (P08659 whole entry, looked up): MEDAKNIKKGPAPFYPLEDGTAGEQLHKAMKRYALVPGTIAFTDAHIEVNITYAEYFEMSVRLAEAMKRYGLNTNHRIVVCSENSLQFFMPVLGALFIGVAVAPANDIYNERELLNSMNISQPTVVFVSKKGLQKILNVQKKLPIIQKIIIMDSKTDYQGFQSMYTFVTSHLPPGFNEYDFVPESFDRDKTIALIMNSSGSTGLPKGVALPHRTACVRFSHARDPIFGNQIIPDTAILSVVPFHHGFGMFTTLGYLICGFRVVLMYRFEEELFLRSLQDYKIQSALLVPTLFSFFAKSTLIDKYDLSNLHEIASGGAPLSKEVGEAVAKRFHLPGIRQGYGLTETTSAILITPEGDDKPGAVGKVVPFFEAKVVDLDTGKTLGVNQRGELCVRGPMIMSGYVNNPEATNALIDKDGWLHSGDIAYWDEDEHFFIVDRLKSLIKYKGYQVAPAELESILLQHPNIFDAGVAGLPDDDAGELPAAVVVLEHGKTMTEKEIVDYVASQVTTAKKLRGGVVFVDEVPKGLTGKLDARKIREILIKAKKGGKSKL
#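 Purified P. pyralis luciferase, 10 nM final, with Km-level 10 uM D-luciferin and 10 uM ATP in 50 mM Tris acetate pH 7.5, 10 mM Mg acetate, 0.01% Tween-20, 0.05% BSA; 6-point qHTS titration about 60 µM downward; luminescence read.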
# Rab9 prom act: activates the Rab9 promoter. actives 2.8% (n = 320,000). Huh7 Rab9 promoter-luciferase reporter, luminescence, 24 h. Potency, µM (doses to about 9.22 µM), for the others: at the highest dose activation, negative = inhibition, actives largely listed as activators; note: % of control where 0% means no effect; nearly all actives have a fitted effect of over 60% in size
#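 Stable Rab9-luc Huh7, 1500 cells/well, 2 h settle; cmpd in DMSO, 24 h, 37 °C/5% CO2; luciferase reagent 10 min RT; luminescence.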
# Luc counter: blocks Kinase-Glo luciferase, a counter-screen artifact; Kinase-Glo luciferase, ATP luminescence, 8 min; Potency, µM (series often up to 38.3 µM), for the others: top-dose activity change, negative = inhibition, actives largely listed as inhibitors; actives 0.28% (n = 200,000); AID 1379; note: % is set by controls: 0 for no effect and ±100 for the full control effect; nearly all actives have a fitted effect of over 60% in size
#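 Compound is pinned into ATP-containing buffer (10 uM ATP, imidazole pH 7.2, 7 mM MgCl2). Kinase-Glo luciferase reagent is then added. Light output is recorded following an 8-min room-temperature incubation.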
# The depositor's hits bear a star; ? = inconclusive; . = no result given; [ ] = remark or other dose. Calls come from the whole dose curve; as a rule, active = well fitted curve in the direction sought with a large enough effect; inconclusive = small, poorly fitted or top-dose-only effect, or another doubt; inactive = no such curve, though single readings can be large; an effect the other way counts as inactive or inconclusive. Potency is the fitted concentration of half-maximal effect.
SMILES,ELG1 genotoxic,SMN2 splice up,NPC1 prom act,FLuc counter,Rab9 prom act,Luc counter
Cc1ccc2oc(-c3cccc(NC(=O)c4ccc(Br)o4)c3C)nc2c1,25%,-19%,10%,7.6µM*,-3%,-2%
COc1ccc(C)cc1NC(=O)c1cccc(-c2ccc(OC(C)=O)cc2)c1,-10%,.,1%,?,1%,.
Cc1ccc(-n2c(C)cc(C(=O)CSc3nnnn3C)c2C)cc1,13%,?,0.71µM*,2.7µM*,0.71µM*,-14%
C/C(=N/NS(=O)(=O)c1ccccc1)c1ccc(NC(=O)C2CC2)cc1,0%,.,1%,2%,-5%,3%
CCn1c(NCc2ccccc2Cl)nc2ccccc21,1%,?,19%,19µM*,29%,0%
Cc1cc(OCC(=O)NNC(=O)c2ccncc2)ccc1C(C)C,2%,.,-2%,8.5µM*,-4%,.
COc1ccccc1OC(=O)c1cc2ccccc2oc1=O,7%,.,-2%,-18%,-2%,.
Nc1ccc(C(=O)N/N=C/c2sc(N3CCOCC3)nc2-c2ccccc2)cc1,5%,?,0%,?,-1%,-5%
COc1ccc(NC(=S)Nc2ccccc2OC)c(OC)c1,2%,-7%,-6%,-12%,2%,-1%
COc1ccccc1NC(=O)c1cnc(SCC(=O)N2CCOCC2)n(C)c1=O,.,.,.,7.6µM*,.,.
Oc1ccccc1/C=N/N1CCN(c2ccccn2)CC1,?,.,?,13µM*,2.8µM*,.
Nc1ccc(CSc2ccc(Cl)cc2)cc1,?,26%,?,27µM*,?,0%
Cc1ccc(C(c2cccc(Br)c2)c2c(C)[nH]c3ccccc23)s1 (stereo not given),.,0%,.,-3%,.,.
COc1cccc(-c2oc3ccc(C)cc3c(=O)c2O)c1,.,10µM*,.,2.7µM*,.,.
Cc1nc(CN(C)C(=O)c2cc(COc3c(F)cccc3F)on2)cs1,1%,.,0%,-11%,-4%,3%
O=C(CCC(=O)c1ccc(Oc2ccccc2)cc1)Nc1cccc(Cl)c1,1%,0%,0%,1%,-1%,0%
CSc1nc2ccccc2n1CC(=O)Nc1ccccc1,7%,-1%,-3%,1%,1%,0%
N=C(N)c1ccc(N2CCN(C3CCN(CC(=O)O)CC3)CC2)cc1,.,-6%,.,.,.,0%
CC1CN(C(=O)C2(C)CC2(Br)Br)CC(C)O1 (stereo not given),-1%,0%,-2%,-1%,-6%,1%
Nc1ccc(C(=O)N/N=C/c2cn(Cc3cccc(F)c3)c3ccccc23)cc1,1%,.,0%,24µM*,1%,.
COC(=O)c1cccc(NC(=O)NC23CC4CC(CC(C4)C2)C3)c1,?,11%,21%,9.5µM*,24%,8%
COc1ccc(N2CCN(C(=O)c3ccc(CNS(=O)(=O)c4cc(C)ccc4C)cc3)CC2)cc1,-12%,.,-3%,5%,-10%,.
CN(C)c1cccc(/C=C(\C#N)c2ccccc2)c1,4.1µM*,.,?,1.2µM*,0.5µM*,.
Cc1cc(C)c2nc(NNC(=O)c3ccc(S(=O)(=O)N4CCc5ccccc5C4)cc3)sc2c1,?,-116%,-2%,2%,-13%,1%
Cc1c(/C=N/Nc2nc3ccccc3[nH]2)c2ccccc2n1C,?,.,?,11µM*,?,.
SMILES,ELG1 genotoxic,SMN2 splice up,NPC1 prom act,FLuc counter,Rab9 prom act,Luc counter
COc1ccc(NC(=O)CC2C(=O)N(c3cccc(OC)c3)C(=O)N2CCC2=CCCCC2)cc1 (stereo not given),.,-30%,.,2%,.,.
Cc1csc(SCc2nnc(-c3ccccc3Br)o2)n1,?,.,1.4µM*,1.7µM*,1.8µM*,.
COc1cc2ccccc2cc1C(=O)Nc1cccc(-c2nc3cc(C)c(C)cc3o2)c1C,.,-4%,.,?,.,.
CC(=O)Nc1cccc(-c2csc(N)n2)c1,4%,-8%,4%,-18%,0%,6%
COc1ccc(CC(=O)Nc2ccc(NC(=O)c3ccccc3F)cc2)cc1,10%,.,-5%,1%,-3%,1%
COc1ccc(S(=O)(=O)N2CCOCC2)cc1NC(=O)c1cc2c(s1)CCCC2,0%,-5%,-4%,-22%,11%,-1%
O=C(O)c1ccc(CNC(=O)c2ccc3c(c2)OCCO3)cc1,9%,.,1%,?,1%,.
C/C(=N/N=C(/C)c1cccs1)c1cccs1,?,.,?,4.8µM*,?,.
Cc1c(Cl)cccc1NC(=O)CCN1C(=O)C2CC=CCC2C1=O (stereo not given),2%,.,1%,1%,-4%,.
COc1cc(/C=N/NC(=O)CNC(=O)c2ccc3c(c2)OCCO3)ccc1O,-4%,-7%,2%,-3%,5%,-5%
Cc1ccc(N2CCN(C(=O)CCc3c(C)nc4ncnn4c3C)CC2)c(C)c1,.,-56%,.,-2%,.,.
COc1ccc(/C=N/NC(=O)c2ccc(N3CCCC3=O)cc2)cc1,2%,.,-1%,?,0%,.
CCC(=O)N1N=C(c2ccc(Cl)cc2)CC1c1ccco1 (stereo not given),2%,.,-5%,-23%,-2%,.
CC1CCC/C(=C\Nc2ccc(C(=O)O)cc2)C1=O (stereo not given),?,.,?,4.8µM*,?,.
Cn1c(CSc2nc3ccccc3s2)n[nH]c1=S,-8%,18%,-3%,-13%,2%,2%
Cc1ccc(-n2[nH]c(C)c(/C=N/NC(=O)c3ccc(O)cc3O)c2=O)cc1,?,.,23%,0.43µM*,4%,.
O=C(COC(=O)c1ccc2c(c1)OCO2)Nc1ccccc1OC(F)F,0%,.,.,.,.,.
O=C(COc1cccc(NC(=O)c2cccc([N+](=O)[O-])c2)c1)c1ccc(F)cc1,-14%,-70%,-2%,?,0%,3%
COc1ccc(OCC(=O)Nc2cccc(OC)c2)cc1,?,.,2%,-15%[2.3 µM],-4%,-13%
O=C(Nc1ccc(N2CCOCC2)c(Cl)c1)c1ccc(F)cc1,2%,11µM*,?,13µM*,2.5µM*,4%
Cc1cc(C(=O)N/N=C/c2cccc(Cl)c2Cl)no1,21µM*,20%,?,11µM*,?,-4%
O=C(NCc1ccc2c(c1)CCO2)Nc1ccccc1,?,.,3.5µM*,15µM*,3.2µM*,.
S=c1[nH]nc(-c2cc3c(s2)-c2ccccc2CC3)o1,?,14µM*,26%,17µM*,?,5%
